Laboratory results as given in PubChem BioAssay AID652039 (The Scripps Research Institute Molecular Screening Center, 2013).
Screen size: about 370,000 compounds; about 3,300 (0.89%) were called active. The full list was thinned out, with actives kept by preference. Values without a mark were called inactive.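 Rule for the calls: active = activation above the mean of all tested compounds plus 3 SD, computed per campaign excluding outliers beyond control limits (cut at about 13% in these data); inactive = the rest.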

These molecules were tested against Kallikrein-7 (Homo sapiens) (UniProt P49862) (assay: activation of human kallikrein-7 proenzyme – biochemical, fluorescence intensity, primary screen (AID 652039)). Conditions: purified proKLK7, EDANS-DABCYL substrate fluorescence; at 7 µM; hits give high values; 100% is mature enzyme control, 0% vehicle.
Kallikrein-7 (Homo sapiens), sequence (P49862 whole entry, looked up): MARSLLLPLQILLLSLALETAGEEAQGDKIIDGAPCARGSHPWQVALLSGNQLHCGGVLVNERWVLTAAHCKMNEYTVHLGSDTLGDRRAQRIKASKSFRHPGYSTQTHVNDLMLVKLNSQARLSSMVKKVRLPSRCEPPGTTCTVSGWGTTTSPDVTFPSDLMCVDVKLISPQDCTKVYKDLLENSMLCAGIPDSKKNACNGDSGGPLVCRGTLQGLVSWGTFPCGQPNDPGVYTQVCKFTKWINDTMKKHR

Structure (SMILES)	activation
COc1cc(/C=N/N=C(\N)c2nonc2N)cc(OC)c1OC	0.13%
Cc1ccc(-n2c(SCC(=O)Nc3cccc4ccccc34)nnc2-c2ccccn2)cc1	-0.1%
c1ccc(-c2cn3cccnc3n2)cc1	32.3% (active)
Cc1ccccc1CS(=O)(=O)Cc1ccc(C(=O)Nc2ccc(Cl)cc2)o1	3.6%
O=C(NCCC1=CCCCC1)C1CCN(S(=O)(=O)c2ccc(Cl)s2)CC1	0.13%
Cc1cccn2c(=O)c3cc(C(=O)NCCN4CCOCC4)c(=N)n(Cc4cccnc4)c3nc12	32.9% (active)
CCCc1cc(=O)oc2c(C)c(O)c(CN3CCCCC3)cc12	58.8% (active)
O=C(/C=C/[C@H]1O[C@@H](n2cnc3c(NC(=O)c4ccccc4)ncnc32)[C@H](O)[C@@H]1O)NCc1ccccc1	0.53%
COc1ccc(C(=O)N2CCCN(C)CC2)c(OC)c1	-0.04%
COc1nc(N=C(N)N)nc2c(C)cccc12	22.7% (active)
COC(=O)[C@]1(C#N)CC(=O)N(CC2CCCCC2)[C@@H]1c1ccccc1	-0.2%
O=c1oc2cc(O)ccc2cc1-c1ccc(F)cc1	57.7% (active)
Cc1ccccc1C(=O)O	-0.39%
CCc1cc(=O)oc2c(C)c(OCC(=O)NCCN3CCOCC3)ccc12	1.04%
COC(=O)c1c(C)c(C)nc(N)c1C#N	33.8% (active)
Nn1c(SCC(=O)N2c3ccccc3Sc3ccccc32)nnc1-c1n[nH]c2c1CCC2	0.49%
Cc1ccc(-c2nn(-c3ccccc3)cc2/C=C/C(=O)Nc2cccc(S(N)(=O)=O)c2)cc1	302% (active)
O=S1(=O)c2c(cccc2N2CCSCC2)Oc2ccccc2CN1Cc1cn(Cc2ccc(F)cc2)nn1	-2.26%
N#Cc1nc(-c2cccc3ccccc23)oc1N	56.1% (active)
CCOC(=O)CN1C(=O)C(O)(CC(=O)c2ccccn2)c2ccccc21 (configuration not stated)	0.64%
CCCCNC(=O)C[C@@H]1C(=O)N(CCc2ccc(Cl)cc2)C2=CCCC[C@]21C(=O)OCC	0.21%

Structure (SMILES)	activation
COc1ccc2c(C(C)c3ccc(N)cc3)cn(C)c2c1 (configuration not stated)	-0.2%
COc1ccc(-n2c(SCC(=O)Nc3ccccc3-c3ccccc3)nnc2-c2cccnc2)cc1	-0.23%
CCC(c1nnnn1Cc1ccco1)N(Cc1cc2cc(OC)ccc2[nH]c1=O)C1CCCCC1 (configuration not stated)	1.29%
COc1ccc(CNC(=O)COC(=O)C2=Cc3ccccc3OC2)cc1	31.2% (active)
O=C(CSc1nc2ccccc2n1Cc1ccccc1Cl)N/N=C\c1c[nH]c2ccccc12	0.56%
O=C(Oc1c(-c2ccco2)oc2ccccc2c1=O)c1cccnc1	18.9% (active)
COC(=O)c1ccccc1-n1cc(COC(=O)NCCc2ccccc2)nn1	-0.71%
CN(CCO)c1cccc2c1S(=O)(=O)N(Cc1cn(Cc3ccc(C(F)(F)F)cc3)nn1)Cc1ccccc1O2	1.21%
CCOc1ccc(-n2c(SCC(=O)Nc3cc(C)c(NC(=O)c4ccccc4)cc3OC)nnc2-c2cccc(Cl)c2)cc1	4.85%
Cc1cc(C)c2c(NC(=O)C3CC3)nn(C)c2n1	-0.27%
Cc1cc(NS(=O)(=O)c2ccc(NC(=O)CSc3nnc(-c4ccc(C(C)(C)C)cc4)n3Cc3ccco3)cc2)nc(C)n1	0.49%
CCOC(=O)c1ccc(N2C(=O)CC(N(C)Cc3ccccc3)C2=O)cc1 (configuration not stated)	0.66%
C=CCOc1ccc(/C=C/C(=O)OCC(=O)NCC2CCCO2)cc1 (configuration not stated)	-1.06%
CC(C)CSc1nnc(-c2cccnc2)n1Cc1ccccc1	-0.36%
CC(C)(C)C(=O)Nc1ccc(-c2cn3cccnc3n2)cc1	65.9% (active)
COc1cc(C(=O)OC2CCOC2=O)c([N+](=O)[O-])cc1OC (configuration not stated)	-0.39%
COc1ccnc(C(=O)N2CCC(Oc3cccnc3)CC2)c1	0.48%
CCOC(=O)c1c(NC(=S)SC)sc(C(=O)N2CCc3ccccc3C2)c1C	0.73%
COC(=O)C1=C(C)N(C)C(=S)NC1c1cc(OC)ccc1OC (configuration not stated)	0.24%
COCCCNC(=O)C[C@H]1C[C@@]2(C(=O)OC)C(=C[C@H](C(C)(C)C)O[C@@H]2C)N(Cc2ccc(Cl)cc2Cl)C1=O	-0.25%
O=C1c2ccccc2NC(c2ccccn2)N1NS(=O)(=O)c1ccccc1 (configuration not stated)	10.7%

Structure (SMILES)	activation
CN(C)CC(=O)N[C@@H]1C[C@@H]2O[C@H](CO)CC[C@@H]2O[C@@H]1CCc1ccc(C#Cc2ccccc2)cc1	0.21%
COc1ccc(-c2cc(-c3nnc(SCc4ccc([N+](=O)[O-])cc4)n3N)[nH]n2)cc1	0.29%
Nc1nc2cc(Cl)ccc2n1N	0.42%
CC(=O)C[C@@H]1OC[C@H](C)N1S(=O)(=O)c1ccc(C)cc1	-0.26%
CCOc1ccc(S(=O)(=O)NCCC(=O)NCC2CCCO2)cc1 (configuration not stated)	0.66%
N#Cc1nc(Cc2cccc3ccccc23)oc1NCc1ccc2c(c1)OCO2	0.74%
Cc1ccc(CN2CCCCC(NC(=O)C3CCCCC3)C2=O)cc1 (configuration not stated)	-0.03%
COc1cccc(Cn2cc(COC(=O)Nc3ccc(F)cc3)nn2)c1	-0.1%
O=C(CSc1nnc(-c2cccc(Cl)c2)n1Cc1ccco1)Nc1ccc(OCc2ccccc2)cc1	0.41%
COc1ccc(CCNC(=O)Nc2ccc3c(c2)c(=O)n(C)n3C)cc1OC	33.7% (active)
Clc1ccc(-n2c(COc3ccccc3)nnc2SCc2nc3ccccc3[nH]2)cc1	0.33%
C=CCN1C(C(=O)OC)CN(Cc2cn(Cc3ccccc3)nn2)CCS1(=O)=O (configuration not stated)	0.39%
COc1ccc(-c2onc(C)c2-c2ccc3c(c2)OCCO3)c(O)c1	-0.06%
Cc1cccc(NC(=O)c2ccc3c(=O)n(CC4CCCO4)c(=S)[nH]c3c2)c1 (configuration not stated)	-0.97%
CC(=O)NN1C(=O)c2ccccc2NC1c1ccccc1 (configuration not stated)	15.6% (active)
C=CCN1C(=O)[C@@H](CC(=O)NCC2CCCCC2)[C@]2(C(=O)OC)CCCCC=C12	0.16%
COC(=O)Cc1nc2c(N)nc(N)nc2[nH]c1=O	29.9% (active)
COc1cccc(CNC(=O)C2CCCN(c3nc4ccccc4o3)C2)c1OC (configuration not stated)	0.61%
Cc1cc(C)c(C#N)c(SCC(=O)NN2CC(=O)N(c3ccccc3F)CC2=O)n1	68.7% (active)
CCOC(=O)C(=O)N(Cc1ccccc1)c1ccccc1C(=O)Nc1cc(OC)ccc1OC	0.42%
